{"source": "PubChem BioAssay (NCATS)", "note": "Inconclusive results are not listed. A call without a number means that no potency is given here. Active and inactive are the calls of the source. Calls follow the shape of the dose curve; as a rule, active = well fitted cell-killing curve with a large enough effect; inconclusive = small, poorly fitted or top-dose-only effect; inactive = flat fitted curve, though single readings scatter. Potency is read from the fitted curve at half-maximal effect.", "data": [{"experiment": "Cell Viability - LYMP2-023 (AID 975); also: nearly all actives have a fitted effect of over 55% in size", "settings": "LYMP2-023 lymphoblastoid cell viability; series mostly up to 92.2 µM", "from_the_text": "NIH Chemical Genomics Center [NCGC]\nNIH Molecular Libraries Screening Centers Network [MLSCN]\nNational Institutes of Environmental Health Sciences [NIEHS]\nNational Toxicology Program [NTP]\nWe have developed a 1536-well cell-based assay for quantitative high throughput screening (qHTS) against a number of cell lines to determine in vitro cytotoxicity of small molecules. This particular assay uses a human lymphoblastoid cell line (LYMP2-023) purchased from Coriell Institute for Medical Research.\nNCGC Assay Protocol Summary:\nThe CellTiter-Glo luminescent cell viability assay (Promega) is a homogeneous method to measure the number of viable cells in culture. The end point readout of this assay is based on quantitation of intracellular ATP, an indicator of metabolic activity, using the luciferase reaction. Luciferase catalyzes the oxidation of beetle Luciferin to oxyluciferin and light in the presence of ATP. The luminescent signal is proportional to amount of ATP present.\nUsing the CellTiter-Glo luminescent cell viability assay, the amount of cellular ATP was measured in the lymphoblastoid cell line with complete culture medium following compound treatment for 24 hours. The assay was performed in opaque white Kalypsys 1536-well plates. In the screen, tetraoctylammonium bromide was used as positive control. Library compounds were measured for their ability to cause acute toxicity in the cell line, as reflected by a decrease in intracellular ATP levels, in a concentration-dependent manner. […] AC50 values were determined from concentration-response data modeled with the standard Hill equation.\nqHTS protocol for CellTiter Glo lymphoblastoid cellular assay\n[Step] [Parameter] [Value] [Description]\n1. Reagent; 5 uL; 2500 lymphoblastoid cells/well\n2. Time; 5 hr; 37 C incubation\n4. Controls; 23 nL; Tetraoctylammonium bromide 6.4pM to 92 uM\n5. Time; 24 hr; 37 C incubation\n6. Reagent; 5 uL; CellTiter Glo reagent\n7. Time; 30 min; Room Temperature\n8. Detection; Luminescence; Viewlux plate reader\nKeywords: cell viability, cytotoxicity, lymphoblastoid cell line, luminescence, NTPHTS, NTPHTS_NCGC, NIEHS, DSSTox, MLSMR, MLSCN, NIH Roadmap, qHTS, NCGC", "values": [{"compound": "Cc1ccc(S(N)(=O)=O)cc1", "Potency": "inactive"}, {"compound": "CCCCC(CC)COP(=O)(OCC(CC)CCCC)OCC(CC)CCCC", "note": "(stereo not given)", "Potency": "inactive"}, {"compound": "Oc1cc(Cl)cc(Cl)c1Cl", "Potency": "inactive"}, {"compound": "Cc1ccc(C(=O)O)cc1[N+](=O)[O-]", "Potency": "inactive"}, {"compound": "O=C1c2ccccc2C(=O)C1(O)O", "Potency": "inactive"}, {"compound": "CN(C)c1ccc(Cc2ccc(N(C)C)cc2)cc1", "Potency": "inactive"}, {"compound": "CC(=O)OC1CC(C)OC(C)O1", "note": "(stereo not given)", "Potency": "inactive"}, {"compound": "NC(=O)Nc1nc2ccccc2[nH]1", "Potency": "inactive"}, {"compound": "CCC(Cl)CC(Cl)C(Cl)C(Cl)C(Cl)C(C)Cl", "note": "(stereo not given)", "Potency": "inactive"}, {"compound": "c1ccc(COCc2ccccc2)cc1", "Potency": "inactive"}, {"compound": "C=C(C#N)C(=O)OCC", "Potency": "inactive"}, {"compound": "C=CC(=O)CC", "Potency": "inactive"}, {"compound": "Oc1ccc2c(c1)OCO2", "Potency": "inactive"}, {"compound": "CC(=O)c1ccc(Cl)c(Cl)c1Cl", "Potency": "inactive"}, {"compound": "Cc1ccc2ccc3cccc4ccc1c2c34", "Potency": "inactive"}, {"compound": "Cc1ccccc1OCC1CO1", "note": "(stereo not given)", "Potency": "inactive"}, {"compound": "C=CC(C)(O)CCCC(C)CCCC(C)CCCC(C)C", "note": "(stereo not given)", "Potency": "inactive"}, {"compound": "CC(=O)OCc1ccc2c(c1)OCO2", "Potency": "inactive"}, {"compound": "CC(/C=C/C=C(C)/C=C/C(=O)O)=C\\C=C\\C=C(C)\\C=C\\C=C(C)\\C=C\\C(=O)O", "Potency": "inactive"}, {"compound": "O=[N+]([O-])c1cc(Cl)c(Cl)c(Cl)c1Cl", "Potency": "inactive"}, {"compound": "Nc1ccc(-c2ccc(N)c(O)c2)cc1O", "Potency": "inactive"}, {"compound": "Nc1ccc(N=Nc2ccccc2)c(N)c1", "Potency": "inactive"}, {"compound": "CCCCOC(=O)COc1ccc(Cl)cc1Cl", "Potency": "inactive"}, {"compound": "Cc1cc(=O)oc2cc(O)cc(O)c12", "Potency": "inactive"}, {"compound": "O=CC(=O)c1ccccc1", "Potency": "inactive"}, {"compound": "O=[N+]([O-])c1ccccc1Nc1ccccc1", "Potency": "inactive"}, {"compound": "Nc1ccccc1O", "Potency": "inactive"}, {"compound": "O=C(O)/C=C/c1ccc(/C=C/C(=O)O)cc1", "Potency": "inactive"}, {"compound": "CC(C)S", "Potency": "inactive"}, {"compound": "C/C=C/C=C/C=O", "Potency": "50.1 µM (active)"}, {"compound": "c1ccc(Nc2cccc3ccccc23)cc1", "Potency": "inactive"}, {"compound": "CC(C)COC(=O)COc1cc(Cl)c(Cl)cc1Cl", "Potency": "inactive"}, {"compound": "C=CC1CO1", "note": "(stereo not given)", "Potency": "inactive"}, {"compound": "C[Si](C)(C)Cl", "Potency": "inactive"}, {"compound": "OC1CCCCC1", "Potency": "inactive"}, {"compound": "Brc1cc(Br)c(Oc2cc(Br)c(Br)cc2Br)cc1Br", "Potency": "inactive"}, {"compound": "CCCCC(CC)COC(=O)COc1ccc(Cl)cc1Cl", "note": "(stereo not given)", "Potency": "inactive"}, {"compound": "C[C@@H]1CC2(OC(O)[C@]3(C)O[C@H]23)O[C@H]2C[C@@]3(C)[C@@H]4CC[C@H]5C(C)(C)C(O[C@@H]6OC[C@@H](O)[C@H](O)[C@H]6O)CC[C@@]56C[C@@]46CC[C@]3(C)[C@@H]12", "note": "(stereo not given in full)", "Potency": "inactive"}, {"compound": "CCc1ccc(C(c2ccc(CC)cc2)C(Cl)Cl)cc1", "Potency": "inactive"}, {"compound": "Brc1ccc(-c2ccccc2)cc1", "Potency": "inactive"}]}]}
